Test results published in PubChem BioAssay (Tox21).
Activity calls are given as the source filed them. Calls follow the shape of the dose curve; as a rule, active = well fitted curve in the direction sought with a large enough effect in the repeat runs; inconclusive = weak or mixed curves; inactive = flat fitted curve, though single readings scatter.

Assay: qHTS assay to test for compound auto fluorescence at 590 nm (red) in HepG2 cell free culture (AID 720684)
Conditions: cell-free medium autofluorescence, red 540/590 nm; series mostly up to 91.3 µM
Summary of the method: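 Auto fluorescence equivalency versus Rose Bengal sodium, red channel Ex/Em 540/590 nm; compounds in cell-free MEM/10% FBS; DMSO vehicle control.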
% is scaled to controls: 0 for no effect and ±100 for the full control effect.

Row | Structure (SMILES) | fluorescence, % of Rose Bengal | outcome
1 | Cc1c(NC(=O)c2cccnc2)c(=O)n(-c2ccccc2)n1C | 0.102% [at 18.6 µM] (inactive) | 
2 | CN(C)CC/C=C1/c2ccccc2COc2ccc(CC(=O)O)cc21 |  | inactive
3 | O=C(O)CNC(=O)CNC(=O)CNC(=O)CSC(=O)c1ccccc1 |  | inactive
4 | O=C(CCCCC(=O)Nc1c(I)cc(I)c(C(=O)O)c1I)Nc1c(I)cc(I)c(C(=O)O)c1I |  | inactive
5 | C=C(C)C1CC=C(C)C(=O)C1 (configuration not stated) |  | inactive
6 | O=[N+]([O-])c1c(Cl)cc(Cl)cc1Cl |  | inactive
7 | Cc1cc(C)c(C(=O)O)c(C)c1 |  | inactive
8 | Cc1c(Cl)cccc1Cl |  | inactive
9 | ONc1ccccc1 |  | inactive
10 | N[C@@H](CSCCCO)C(=O)O |  | inactive
11 | C=CCN1C[C@H](C(=O)N(CCCN(C)C)C(=O)NCC)C[C@@H]2c3cccc4[nH]cc(c34)C[C@H]21 |  | inactive
12 | O=C1c2ccccc2C(=O)c2cc(Cl)ccc21 | -0.0228% [at 3.72 µM] (inactive) | 
13 | CN(C)C(C)(C)CO |  | inactive
14 | O=C(O)CCCCCC(=O)O |  | inactive
15 | CCCCCC(C)O (configuration not stated) |  | inactive
16 | CC1=C(C(=O)O)N2C(=O)[C@@H](NC(=O)[C@H](N)c3ccccc3)[C@H]2SC1 |  | inactive
17 | CC(=O)C1C(=O)C=C(C)OC1=O (configuration not stated) |  | inactive
18 | CCC(C)C(=O)OCCc1ccccc1 (configuration not stated) |  | inactive
19 | CCC(C)OC(C)CC (configuration not stated) |  | inactive
20 | N#CCC(=O)NN |  | inactive
21 | O=C1CCC(=O)N1Cl |  | inactive
22 | CCCC(=O)Nc1ccc(OCC(O)CNC(C)C)c(C(C)=O)c1 (configuration not stated) | -0.252% [at 18.6 µM] (inactive) | 
23 | OC[C@@H](O)C(O)[C@@H](O)CO (some centres not stated) |  | inactive
24 | O=C(CN1CCNCC1)NC1CCCCC1 |  | inactive
25 | CC(=O)O[C@H]1C[C@@H]2CC[C@@]1(C)C2(C)C |  | inactive
26 | CN1C[C@@H]2C[C@H]1CN2c1cc2c(cc1F)c(=O)c(C(=O)O)cn2C1CC1 |  | inactive
27 | CCCCCCCCCCCCCCCCCC#N |  | inactive
28 | Nc1nnnn1-c1ccccc1 |  | inactive
29 | Cn1c(=O)c2[nH]c(Br)nc2n(C)c1=O |  | inactive

Assay: qHTS assay to test for compound auto fluorescence at 460 nm (blue) in HepG2 cell free culture (AID 720685)
Conditions: Cell-free culture medium, blue autofluorescence 405/460 nm; series mostly up to 91.3 µM
Summary of the method: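 Cell-free plates of MEM plus 10% FBS received 23 nL compound or DMSO vehicle; blue-channel (405/460 nm) intensity scored against triamterene as reference fluorophore.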

Row | Structure (SMILES) | fluorescence, % of fluorescent control | outcome
30 | Cc1c(NC(=O)c2cccnc2)c(=O)n(-c2ccccc2)n1C | -0.005% [at 18.6 µM] (inactive) | 
31 | CN(C)CC/C=C1/c2ccccc2COc2ccc(CC(=O)O)cc21 |  | inactive
32 | COc1cc2c(cc1OC)C(=O)C(CC1CCN(Cc3ccccc3)CC1)C2 (configuration not stated) |  | inactive
33 | O=C(O)CNC(=O)CNC(=O)CNC(=O)CSC(=O)c1ccccc1 |  | inactive
34 | O=C(CCCCC(=O)Nc1c(I)cc(I)c(C(=O)O)c1I)Nc1c(I)cc(I)c(C(=O)O)c1I |  | inactive
35 | CC12CCC(C1)C(C)(C)C2O (configuration not stated) |  | inactive
36 | C=C(C)C1CC=C(C)C(=O)C1 (configuration not stated) |  | inactive
37 | O=[N+]([O-])c1c(Cl)cc(Cl)cc1Cl |  | inactive
38 | Cc1cc(C)c(C(=O)O)c(C)c1 |  | inactive
39 | Cc1c(Cl)cccc1Cl |  | inactive
40 | ONc1ccccc1 |  | inactive
41 | N[C@@H](CSCCCO)C(=O)O |  | inactive
42 | C=CCN1C[C@H](C(=O)N(CCCN(C)C)C(=O)NCC)C[C@@H]2c3cccc4[nH]cc(c34)C[C@H]21 |  | inactive
43 | O=C1c2ccccc2C(=O)c2cc(Cl)ccc21 | -0.0625% [at 3.72 µM] (inactive) | 
44 | CN(C)C(C)(C)CO |  | inactive
45 | CCCCCc1cccc(=O)o1 |  | inactive
46 | O=C(O)CCCCCC(=O)O |  | inactive

Row | Structure (SMILES) | fluorescence, % of fluorescent control | outcome
47 | CCCCCC(C)O (configuration not stated) |  | inactive
48 | CC1=C(C(=O)O)N2C(=O)[C@@H](NC(=O)[C@H](N)c3ccccc3)[C@H]2SC1 |  | inactive
49 | CC(=O)C1C(=O)C=C(C)OC1=O (configuration not stated) |  | inactive
50 | CCC(C)C(=O)OCCc1ccccc1 (configuration not stated) |  | inactive
51 | CCC(C)OC(C)CC (configuration not stated) |  | inactive
52 | N#CCC(=O)NN |  | inactive
53 | OCCN1CCOCC1 |  | inactive
54 | O=C1CCC(=O)N1Cl |  | inactive
55 | CCCC(=O)Nc1ccc(OCC(O)CNC(C)C)c(C(C)=O)c1 (configuration not stated) | -0.0068% [at 18.6 µM] (inactive) | 
56 | OC[C@@H](O)C(O)[C@@H](O)CO (some centres not stated) |  | inactive
57 | O=C(CN1CCNCC1)NC1CCCCC1 |  | inactive
58 | CC(=O)O[C@H]1C[C@@H]2CC[C@@]1(C)C2(C)C |  | inactive
59 | CN1C[C@@H]2C[C@H]1CN2c1cc2c(cc1F)c(=O)c(C(=O)O)cn2C1CC1 |  | inactive
60 | CCCCCCCCCCCCCCCCCC#N |  | inactive
61 | Nc1nnnn1-c1ccccc1 |  | inactive
62 | Cn1c(=O)c2[nH]c(Br)nc2n(C)c1=O |  | inactive
63 | NCCOCCN |  | inactive

Assay: qHTS assay to test for compound auto fluorescence at 535 nm (green) in HepG2 cell free culture (AID 720686)
Conditions: Cell-free medium, green autofluorescence 485/535 nm; series mostly up to 91.3 µM

Row | Structure (SMILES) | fluorescence, % of fluorescein control | outcome
64 | Cc1c(NC(=O)c2cccnc2)c(=O)n(-c2ccccc2)n1C | -0.0688% [at 18.6 µM] (inactive) | 
65 | CN(C)CC/C=C1/c2ccccc2COc2ccc(CC(=O)O)cc21 |  | inactive
66 | COc1cc2c(cc1OC)C(=O)C(CC1CCN(Cc3ccccc3)CC1)C2 (configuration not stated) |  | inactive
67 | O=C(O)CNC(=O)CNC(=O)CNC(=O)CSC(=O)c1ccccc1 |  | inactive
68 | O=C(CCCCC(=O)Nc1c(I)cc(I)c(C(=O)O)c1I)Nc1c(I)cc(I)c(C(=O)O)c1I |  | inactive
69 | CC12CCC(C1)C(C)(C)C2O (configuration not stated) |  | inactive
70 | C=C(C)C1CC=C(C)C(=O)C1 (configuration not stated) |  | inactive
71 | O=[N+]([O-])c1c(Cl)cc(Cl)cc1Cl |  | inactive
72 | Cc1cc(C)c(C(=O)O)c(C)c1 |  | inactive
73 | Cc1c(Cl)cccc1Cl |  | inactive
74 | ONc1ccccc1 |  | inactive
75 | N[C@@H](CSCCCO)C(=O)O |  | inactive
76 | C=CCN1C[C@H](C(=O)N(CCCN(C)C)C(=O)NCC)C[C@@H]2c3cccc4[nH]cc(c34)C[C@H]21 |  | inactive
77 | O=C1c2ccccc2C(=O)c2cc(Cl)ccc21 | -0.0292% [at 3.72 µM] (inactive) | 
78 | CN(C)C(C)(C)CO |  | inactive
79 | CCCCCc1cccc(=O)o1 |  | inactive
80 | O=C(O)CCCCCC(=O)O |  | inactive

Row | Structure (SMILES) | fluorescence, % of fluorescein control | outcome
81 | CCCCCC(C)O (configuration not stated) |  | inactive
82 | CC1=C(C(=O)O)N2C(=O)[C@@H](NC(=O)[C@H](N)c3ccccc3)[C@H]2SC1 |  | inactive
83 | CC(=O)C1C(=O)C=C(C)OC1=O (configuration not stated) |  | inactive
84 | CCC(C)C(=O)OCCc1ccccc1 (configuration not stated) |  | inactive
85 | CCC(C)OC(C)CC (configuration not stated) |  | inactive
86 | N#CCC(=O)NN |  | inactive
87 | OCCN1CCOCC1 |  | inactive
88 | O=C1CCC(=O)N1Cl |  | inactive
89 | CCCC(=O)Nc1ccc(OCC(O)CNC(C)C)c(C(C)=O)c1 (configuration not stated) | -0.0602% [at 18.6 µM] (inactive) | 
90 | OC[C@@H](O)C(O)[C@@H](O)CO (some centres not stated) |  | inactive
91 | O=C(CN1CCNCC1)NC1CCCCC1 |  | inactive
92 | CC(=O)O[C@H]1C[C@@H]2CC[C@@]1(C)C2(C)C |  | inactive
93 | CN1C[C@@H]2C[C@H]1CN2c1cc2c(cc1F)c(=O)c(C(=O)O)cn2C1CC1 |  | inactive
94 | CCCCCCCCCCCCCCCCCC#N |  | inactive
95 | Nc1nnnn1-c1ccccc1 |  | inactive
96 | Cn1c(=O)c2[nH]c(Br)nc2n(C)c1=O |  | inactive
97 | NCCOCCN |  | inactive
